From PubChem BioAssay AID743455 (The Scripps Research Institute Molecular Screening Center, 2014)
The other results are listed elsewhere or left out. The source made the active and inactive calls.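 How the source made its calls: active means IC50 at or below 10 µM; inactive means IC50 above 10 µM.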

Test: 535nm fluorescence optical interference, dose response, artefact control for HGIII-sPLA2 inhibitor project, biochemical, QFRET (AID 743455)
Settings: BODIPY FL product fluorescence interference, cell-free

IC50, inactive:
O=C(NNC(=S)Nc1ccc(Br)cc1Cl)c1ccco1 > 122 µM, CC(C)CC(=O)NC(=S)NNC(=O)c1cccc([N+](=O)[O-])c1 > 122 µM, Cc1ccc2sc(NNC(=O)c3ccc4c(c3)OCCO4)nc2c1C > 122 µM, O=C1C(=O)N(Cc2ccc(-c3ccsc3)cc2)c2ccc(OC(F)(F)F)cc21 > 122 µM, Cc1cccc(-n2cnc(C(=O)NNC(=S)Nc3ccccc3)c2)n1 > 122 µM, COc1ccc(Cl)cc1C(=O)NNC(=S)NC1CCCC1 > 122 µM, O=C(NNC(=S)NC1CCCCC1)c1ccccc1Cl > 122 µM, O=C(N/N=C/c1cc(Cl)cc([N+](=O)[O-])c1O)C(O)(c1ccccc1)c1ccccc1 > 122 µM, O=C(NNC(=S)Nc1ccc(F)cc1)[C@H]1C[C@@H]1c1ccccc1 > 122 µM, COc1ccc2c(c1)c(=Cc1ccc(N(C)C)cc1)c1cc(-c3ccccc3)[n+](C)n12 > 122 µM, C/C(=N\NC(=S)Nc1ccc(C)cc1)c1cc2ccccc2o1 > 122 µM, Cn1cc(Cl)c(C(=O)NNC(=S)Nc2cccc(Cl)c2)n1 > 122 µM, COc1ccc(C(=O)NC(=S)NNC(=O)c2c(-c3ccccc3)noc2C)cc1 > 122 µM
